Data as given in PubChem BioAssay AID1159580 (chemical genetic matrix, 2015).
In all, about 5,500 compounds went through this assay and about 2,000 (36%) were called active. Inconclusive results (about 18%) are left out. No stated cut-off is given here; in the data, active means normalized growth mostly below about 0.91 (no sharp cut-off); inconclusive means no clear call, values can overlap the other calls; inactive means mostly above about 0.92. Some of the results follow.

Test: chemical genetic growth profiling, strain panel (AID 1159580);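 further: tested at 20 µM; growth read once vehicle control cultures reached saturation at 30 °C; 1 = growth at the plate median or of vehicle wells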
Conditions: growth OD

Measured: normalized growth

CC1=C(C(C)O)C2=NC1C=c1[nH]c(c(C)c1C(C)O)=Cc1[nH]c(c(CCC(=O)O)c1C)C=c1[nH]c(c(C)c1CCC(=O)O)=C2 (stereo not drawn)
inactive: S. cerevisiae deletion strains, locus YJL187C, strain SWE1, stronger effect = lower value 0.995 | S. cerevisiae deletion strains, locus YJR043C, strain POL32, stronger effect = lower value 0.93 | S. cerevisiae deletion strains, locus YJR066W, strain TOR1, stronger effect = lower value 1.02 | S. cerevisiae deletion strains, locus YKL009W, strain mrt4, stronger effect = lower value 1.04 | S. cerevisiae deletion strains, locus YKL068W, stronger effect = lower value 1.01 | S. cerevisiae deletion strains, locus YKL085W, strain MDH1 (second series), stronger effect = lower value 1.02 | S. cerevisiae deletion strains, locus YKL085W, strain MDH1, stronger effect = lower value 1.02 | S. cerevisiae deletion strains, locus YKL160W, strain elf1, stronger effect = lower value 0.99 | S. cerevisiae deletion strains, locus YKL190W, strain CNB1, stronger effect = lower value 1 | S. cerevisiae deletion strains, locus YKR001C, strain vps1, stronger effect = lower value 1 | S. cerevisiae deletion strains, locus YKR026C, strain gcn3, stronger effect = lower value 0.989 | S. cerevisiae deletion strains, locus YKR091W, strain srl3, stronger effect = lower value 1 | S. cerevisiae deletion strains, locus YLL001W, strain dnm1, stronger effect = lower value 0.988 | S. cerevisiae deletion strains, locus YLL026W, stronger effect = lower value 0.992 | S. cerevisiae deletion strains, locus YLL041C, strain sdh2, stronger effect = lower value 0.995 | S. cerevisiae deletion strains, locus YLR027C, strain aat2, stronger effect = lower value 0.982 | S. cerevisiae deletion strains, locus YLR039C, strain RIC1, stronger effect = lower value 1.04 | S. cerevisiae deletion strains, locus YLR058C, strain SHM2, stronger effect = lower value 1 | S. cerevisiae deletion strains, locus YLR102C, strain apc9, stronger effect = lower value 1.02 | S. cerevisiae deletion strains, locus YLR221C, strain rsa3, stronger effect = lower value 0.967 | S. cerevisiae deletion strains, locus YLR258W, strain gsy2, stronger effect = lower value 0.996 | S. cerevisiae deletion strains, locus YLR262C, strain YPT6 (second series), stronger effect = lower value 1.06 | S. cerevisiae deletion strains, locus YLR262C, strain YPT6, stronger effect = lower value 1.01 | S. cerevisiae deletion strains, locus YLR268W, strain sec22, stronger effect = lower value 1.01 | S. cerevisiae deletion strains, locus YLR320W, strain mms22, stronger effect = lower value 0.938 | S. cerevisiae deletion strains, locus YLR330W, strain CHS5, stronger effect = lower value 1.01 | S. cerevisiae deletion strains, locus YLR342W, strain FKS1 (second series), stronger effect = lower value 0.995 | S. cerevisiae deletion strains, locus YLR342W, strain FKS1, stronger effect = lower value 0.987 | S. cerevisiae deletion strains, locus YLR357W, strain rsc2, stronger effect = lower value 0.923 | S. cerevisiae deletion strains, locus YLR370C, strain arc18, stronger effect = lower value 0.988 | S. cerevisiae deletion strains, locus YLR371W, strain rom2, stronger effect = lower value 1.02 | S. cerevisiae deletion strains, locus YLR384C, strain iki3, stronger effect = lower value 0.99 | S. cerevisiae deletion strains, locus YLR418C, strain cdc73, stronger effect = lower value 0.937 | S. cerevisiae deletion strains, locus YML016C, strain PPZ1, stronger effect = lower value 1.01 | S. cerevisiae deletion strains, locus YML032C, strain rad52, stronger effect = lower value 1 | S. cerevisiae deletion strains, locus YML120C, strain ndi1, stronger effect = lower value 1 | S. cerevisiae deletion strains, locus YML124C, strain tub3, stronger effect = lower value 1.02 | S. cerevisiae deletion strains, locus YMR058W, strain fet3, stronger effect = lower value 0.943 | S. cerevisiae deletion strains, locus YMR078C, strain ctf18, stronger effect = lower value 1.03 | S. cerevisiae deletion strains, locus YMR125W, strain sto1, stronger effect = lower value 1 | S. cerevisiae deletion strains, locus YMR129W, stronger effect = lower value 0.986 | S. cerevisiae deletion strains, locus YMR205C, strain PFK2, stronger effect = lower value 0.943 | S. cerevisiae deletion strains, locus YMR223W, strain ubp8, stronger effect = lower value 0.976 | S. cerevisiae deletion strains, locus YMR231W, strain pep5, stronger effect = lower value 0.98 | S. cerevisiae deletion strains, locus YMR307W, strain GAS1, stronger effect = lower value 0.82 | S. cerevisiae deletion strains, locus YNL067W, strain RPL9B, stronger effect = lower value 0.996 | S. cerevisiae deletion strains, locus YNL071W, strain lat1, stronger effect = lower value 0.963 | S. cerevisiae deletion strains, locus YNL183C, strain NPR1, stronger effect = lower value 1.02 | S. cerevisiae deletion strains, locus YNL209W, strain ssb2, stronger effect = lower value 0.999 | S. cerevisiae deletion strains, locus YNL233W, strain BNI4, stronger effect = lower value 0.994 | S. cerevisiae deletion strains, locus YNL248C, strain rpa49, stronger effect = lower value 0.971 | S. cerevisiae deletion strains, locus YNL250W, strain rad50, stronger effect = lower value 1.03 | S. cerevisiae deletion strains, locus YNL271C, strain bni1, stronger effect = lower value 1.01 | S. cerevisiae deletion strains, locus YNL298W, strain CLA4, stronger effect = lower value 1.02 | S. cerevisiae deletion strains, locus YNL307C, strain MCK1, stronger effect = lower value 1.02 | S. cerevisiae deletion strains, locus YNL322C, strain KRE1 (second series), stronger effect = lower value 0.99 | S. cerevisiae deletion strains, locus YNR049C, strain mso1, stronger effect = lower value 0.998 | S. cerevisiae deletion strains, locus YNR052C, strain pop2, stronger effect = lower value 1.02 | S. cerevisiae deletion strains, locus YOL012C, strain htz1 0.754 | S. cerevisiae deletion strains, locus YOL147C, strain pex11, stronger effect = lower value 1.01 | S. cerevisiae deletion strains, locus YOR001W, strain rrp6, stronger effect = lower value 1 | S. cerevisiae deletion strains, locus YOR061W, strain CKA2, stronger effect = lower value 1.01 | S. cerevisiae deletion strains, locus YOR069W, strain VPS5, stronger effect = lower value 1.01 | S. cerevisiae deletion strains, locus YOR070C, strain gyp1, stronger effect = lower value 0.989 | S. cerevisiae deletion strains, locus YOR080W, strain dia2, stronger effect = lower value 0.987 | S. cerevisiae deletion strains, locus YOR083W, strain WHI5, stronger effect = lower value 0.986 | S. cerevisiae deletion strains, locus YOR106W, strain vam3, stronger effect = lower value 0.94 | S. cerevisiae deletion strains, locus YOR136W, strain idh2, stronger effect = lower value 1.01 | S. cerevisiae deletion strains, locus YOR144C, strain elg1, stronger effect = lower value 1.02 | S. cerevisiae deletion strains, locus YOR184W, strain ser1, stronger effect = lower value 0.972 | S. cerevisiae deletion strains, locus YOR231W, strain MKK1, stronger effect = lower value 1.13 | S. cerevisiae deletion strains, locus YOR265W, strain rbl2, stronger effect = lower value 0.995 | S. cerevisiae deletion strains, locus YOR270C, strain vph1, stronger effect = lower value 0.915 | S. cerevisiae deletion strains, locus YOR290C, strain snf2, stronger effect = lower value 0.984 | S. cerevisiae deletion strains, locus YOR316C, strain cot1, stronger effect = lower value 1.02 | S. cerevisiae deletion strains, locus YPL051W, strain arl3, stronger effect = lower value 0.984 | S. cerevisiae deletion strains, locus YPL055C, strain LGE1, stronger effect = lower value 0.973 | S. cerevisiae deletion strains, locus YPL078C, strain atp4, stronger effect = lower value 0.996 | S. cerevisiae deletion strains, locus YPL106C, strain sse1, stronger effect = lower value 0.93 | S. cerevisiae deletion strains, locus YPL240C, strain hsp82, stronger effect = lower value 0.996 | S. cerevisiae deletion strains, locus YPL256C, strain CLN2, stronger effect = lower value 1.07 | S. cerevisiae deletion strains, locus YPR119W, strain clb2, stronger effect = lower value 1.02 | S. cerevisiae deletion strains, locus YPR141C, strain kar3, stronger effect = lower value 1.05 | S. cerevisiae deletion strains, locus YPR163C, strain tif3, stronger effect = lower value 1.01 | S. cerevisiae deletion strains, locus YPR167C, strain met16, stronger effect = lower value 1 | S. cerevisiae deletion strains, strain wtn01, stronger effect = lower value 0.981 | S. cerevisiae strains, strain wild type, stronger effect = lower value 0.968
active: S. cerevisiae deletion strains, locus YLR113W, strain HOG1, stronger effect = lower value 1.19 [resistant]
